In the library only some 3% were active in any assay of this set; here they are far more common.
Tau ThT inhib = tau fibrillization inhibition (ThT binding); recombinant tau K18 P301L, heparin-induced fibrillization, ThT fluorescence; Potency, µM (series often up to 57.4 µM), actives largely listed as inhibitors; 2.1% of 270,000 active; also: nearly all actives have a fitted effect of over 55% in size
Target sequence (P10636 561-689 P618L limits assumed): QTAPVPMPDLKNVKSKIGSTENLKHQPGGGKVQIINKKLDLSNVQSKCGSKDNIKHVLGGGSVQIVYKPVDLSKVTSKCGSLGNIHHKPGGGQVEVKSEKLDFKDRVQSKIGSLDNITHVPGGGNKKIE
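Using a mix of unlabeled (15 uM) and Alexa 594-labeled (0.24 uM) tau K18 P301L, heparin-triggered fibrillization over 6 hr at 37 C was scored by ThT fluorescence.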
Tau fibril FP = inhibitors of human tau fibril formation. P10636. K18 P301L tau heparin fibrillization, Alexa594 FP, 6 h. Potency, µM (series often up to 57.7 µM), hits mostly inhibitors. 0.39% of 280,000 active. AID 1468; also: nearly all actives have a fitted effect of over 55% in size
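Quantitative HTS format: compounds meet 15 uM recombinant K18 P301L tau and Alexa 594-tau tracer in 100 mM sodium acetate pH 7; 20 uM heparin triggers fibrillization at 37 C over 6 hr; FP gives the signal.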
TRb-SRC2 inh = TRbeta-SRC2 interaction inhibition; Potency, µM (series often up to 106 µM), actives largely listed as inhibitors; TRbeta-SRC2 peptide binding, fluorescence polarization; receptor liganded with 1 µM T3; 0.065% of 280,000 active; also: nearly all actives have a fitted effect of over 50% in size
Target sequence (P10828 whole entry, looked up): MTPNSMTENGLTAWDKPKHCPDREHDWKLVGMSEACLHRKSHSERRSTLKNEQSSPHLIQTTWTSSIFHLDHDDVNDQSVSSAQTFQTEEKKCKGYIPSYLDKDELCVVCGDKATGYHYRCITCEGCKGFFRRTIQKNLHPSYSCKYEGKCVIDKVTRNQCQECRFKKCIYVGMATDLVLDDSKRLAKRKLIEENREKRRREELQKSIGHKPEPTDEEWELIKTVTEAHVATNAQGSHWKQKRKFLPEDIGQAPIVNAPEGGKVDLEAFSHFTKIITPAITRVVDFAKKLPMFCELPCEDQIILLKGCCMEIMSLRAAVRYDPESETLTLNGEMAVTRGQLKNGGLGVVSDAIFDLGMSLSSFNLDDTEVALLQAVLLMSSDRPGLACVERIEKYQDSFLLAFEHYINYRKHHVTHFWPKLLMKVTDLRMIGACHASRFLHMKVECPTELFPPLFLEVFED
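Decrease in fluorescence polarization of 20 nM Texas Red SRC2 coactivator peptide flagged inhibition of its binding to 0.6 uM TRb LBD; 1 uM T3 included, incubation 5 hr, ex 555/em 632 nm.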
Tau fluor cs = counter-screen for tau fibril formation inhibitors; tau K18 P301L Alexa594 fluorescence, heparin fibrillization; Potency, µM (doses to about 57.7 µM); 0.93% of 280,000 active; also: nearly all actives have a fitted effect of over 55% in size
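Human tau K18 P301L (15 uM unlabeled, 0.24 uM Alexa 594-labeled) in 100 mM sodium acetate pH 7 with 20 uM heparin, 6 hr at 37 C. ThT 30 uM added, 1 hr ambient; Alexa 594 FP and total fluorescence read at 555/632 nm.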
TR SRC2 fluor cs = alters Texas Red total fluorescence, flagging assay interference; TRb/SRC2 Texas Red total fluorescence interference; 0.29% of 280,000 active; Potency, µM (top dose mostly 106 µM); active = well fitted curve in either direction with a large enough effect; inconclusive = small, poorly fitted or top-dose-only effect
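Flags fluorescent or light-absorbing compounds by total fluorescence, S + 2P, at 555 nm excitation and 632 nm emission. Mixture: 20 nM Texas Red SRC2 peptide, 0.6 uM human TRb LBD, 1 uM T3, 5% DMSO; compound exposure 5 h at ambient temperature.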
Each line names hits and unclear results; the compound was inactive in the other large screens; [ ] = dose if it differs, or a comment. Unless noted, calls follow the shape of the dose curve; as a rule, active = well fitted curve in the direction sought with a large enough effect; inconclusive = small, poorly fitted or top-dose-only effect, or another doubt; inactive = no such curve, though single readings can be large; an effect the other way counts as inactive or inconclusive.

CCCCCCCC1CCC(=O)O1 (stereo unspecified)	none (no result: Tau ThT inhib, Tau fibril FP, Tau fluor cs)
O=C(Nc1nc2ccccc2s1)Nc1ccc([N+](=O)[O-])cc1Cl	Tau ThT inhib inconclusive, Tau fluor cs inconclusive
Cc1ccccc1NC(=O)c1sc2nc3n(c(=O)c2c1C)CCC3	Tau fibril FP inconclusive, Tau fluor cs 4.47µM[quencher]
Cc1ccc(/C=C2/C(=O)c3ccc(C(=O)O)cc3C2=O)o1	Tau ThT inhib 5.62µM, Tau fibril FP inconclusive
Cn1cccc1/C=C1\SC(=Nc2cccc(O)c2)NC1=O	Tau ThT inhib 7.1µM, Tau fluor cs inconclusive
N[C@@]1(C(=O)O)CO[C@H]2[C@H](C(=O)O)[C@H]21	none
COc1ccc(OC)c(NC(=S)N(CCc2c(C)[nH]c3ccccc23)Cc2cccs2)c1	Tau fluor cs 7.08µM[quencher]
N#C/C(=C\c1ccc(-c2cccc(Cl)c2)o1)C(=O)Nc1cccc(C(F)(F)F)c1	TRb-SRC2 inh inconclusive, TR SRC2 fluor cs 0.089µM[quencher]
Cc1ccc(C=C2C(=O)c3ccccc3C2=O)o1	Tau ThT inhib 8.91µM, Tau fibril FP inconclusive
COC(CNC(=O)c1ccc(N2CCc3ccccc32)c([N+](=O)[O-])c1)OC	Tau ThT inhib inconclusive, Tau fluor cs inconclusive
CCOc1ccccc1CNC(=O)c1cn(-c2ccc(OC)cc2)c(=O)c2ccccc12	Tau ThT inhib inconclusive
Brc1ccc(Oc2ccc(Br)cc2)cc1	none (no result: Tau ThT inhib, Tau fibril FP, Tau fluor cs)
O=C(O)c1cc(-c2ccc(N3CCOCC3)cc2)nn1-c1ccccc1Cl	Tau ThT inhib inconclusive
COc1cccc(OCCNc2cc(N3CCOCC3)ccc2[N+](=O)[O-])c1	Tau ThT inhib 11µM, Tau fluor cs inconclusive
COc1cc(C(c2c(C)[nH][nH]c2=O)c2c(C)[nH][nH]c2=O)ccc1OCc1ccc([N+](=O)[O-])cc1	Tau ThT inhib 10µM, TRb-SRC2 inh inconclusive, Tau fluor cs inconclusive
O=C(Nc1ccc(F)c(Cl)c1)Nc1csc2ccccc12	Tau fibril FP inconclusive, Tau fluor cs 7.9µM[quencher] (no result: Tau ThT inhib)
Cc1ccc(S(=O)(=O)CCC(=O)Nc2cccc([N+](=O)[O-])c2)cc1	none
COc1ccc(NC(=O)c2ccc(NCC3CCCO3)c([N+](=O)[O-])c2)cc1 (stereo unspecified)	Tau ThT inhib 13µM
C[C@H](NC(=O)CNC(=O)[C@@H](NC(=O)[C@H](Cc1ccccc1)NC(=O)CNC(=O)CNC[C@@H](N)Cc1ccccc1)[C@@H](C)O)C(=O)N[C@@H](CCCN=C(N)N)C(=O)N[C@@H](CCCCN)C(=O)N[C@@H](CO)C(=O)N[C@@H](C)C(=O)N[C@@H](CCCN=C(N)N)C(=O)N[C@@H](CCCCN)C(N)=O	none (no result: Tau ThT inhib, Tau fibril FP, Tau fluor cs)
CC(C)c1ccc(/C=C2\CC/C(=C\C=N\N(C)C)C2=O)cc1	Tau ThT inhib 3.2µM, Tau fibril FP inconclusive
CC(=O)c1cccc(NC(=O)Nc2sc3nc4n(c(=O)c3c2C)CCC(C)CC4)c1 (stereo unspecified)	Tau ThT inhib inconclusive, Tau fibril FP inconclusive, Tau fluor cs 11.2µM[quencher]
Cc1ccc(CNc2ccc(Cl)cc2[N+](=O)[O-])cc1	Tau ThT inhib inconclusive
O=C(N/N=C/C=C/c1cccc([N+](=O)[O-])c1)C(O)c1ccccc1 (stereo unspecified)	none
CCc1ccc2[nH]c(=O)c(C(c3nnnn3CCOC)N3CCN(c4ccccc4F)CC3)cc2c1 (stereo unspecified)	Tau ThT inhib 18µM, Tau fibril FP inconclusive
CN(C)c1ccc(CC2C(=O)Nc3ccccc32)cc1 (stereo unspecified)	Tau ThT inhib 31.6µM, Tau fibril FP inconclusive, Tau fluor cs inconclusive
Oc1nc(Nc2ccc(F)cc2)sc1/C=C1\C=Nc2ccccc21	Tau ThT inhib 4.47µM, Tau fluor cs 7.08µM[quencher]
C[C@H]1Cc2c(-c3ccccc3)nc3c(c2CO1)CN(C(=O)C1CCCCC1)CC3	none
CS/C(=N\O)C(=O)N(C)C	none (no result: Tau ThT inhib, Tau fibril FP, Tau fluor cs)
Cc1ccccc1N=Nc1c(C)[nH]n(C(N)=S)c1=O	Tau ThT inhib 14µM
Cc1cc2nc(-c3ccc(OCc4ccccc4F)cc3)cc(C(F)(F)F)n2n1	none
O=C(Nc1ccc(Cl)cc1)/C(=C/c1ccc([N+](=O)[O-])cc1)c1nc2ccccc2s1	Tau ThT inhib 14µM, Tau fibril FP inconclusive
CCCc1cc2c(c(=O)o1)C(O)C1OC1C2=O (stereo unspecified)	Tau ThT inhib inconclusive, Tau fluor cs inconclusive
CCC(Cc1ccccc1)NC(=O)CN1C(=O)COc2ccc(S(=O)(=O)N3CCCCCC3)cc21 (stereo unspecified)	TR SRC2 fluor cs inconclusive
COc1cccc(Cn2c(CNC(=O)c3cc([N+](=O)[O-])ccc3Cl)nc3cccnc32)c1	TR SRC2 fluor cs inconclusive
CCOc1ccc(-c2[nH]ncc2Oc2ccccc2OCC)c(O)c1	Tau ThT inhib inconclusive, Tau fluor cs 14µM[quencher]
O=[N+]([O-])c1ccc(CSc2ncnc3c2ncn3C2OC(CO)C(O)C2O)cc1 (stereo unspecified)	none
CCCCN1CC(c2nc3ccccc3n2CCCCOc2ccc(C)c(C)c2)CC1=O (stereo unspecified)	none
Cc1nnc(N2CCN(C(=O)Nc3cc(F)ccc3F)CC2)c2nn(-c3ccc(Cl)cc3)c(C)c12	none
COC(=O)CCc1sc(Nc2ccc(OC)cc2)nc1-c1ccc(OC)cc1	Tau ThT inhib inconclusive, Tau fluor cs 18µM[quencher]
CCN(C(=O)CSc1nc2n[nH]c(C)c2c(=N)n1-c1cccc(OC)c1)c1cccc(C)c1	Tau fluor cs inconclusive
CCCCNS(=O)(=O)c1ccc2nc(-c3cccnc3)cc(C(=O)NCCC)c2c1	Tau fibril FP inconclusive
CCOc1cccc(/C=C2\NC(=S)N(c3ccccc3)C2=O)c1O	Tau ThT inhib 14µM, Tau fluor cs inconclusive
O=C(NCCc1ccccc1)c1ccc2c(c1)N(Cc1ccccc1Cl)C(=O)c1ccccc1S2	none
COc1ccc2c(c1)C(=O)[C@H](OC(=O)Nc1cc(OC)c(OC)c(OC)c1)[C@@H](c1ccc(OC)c(Br)c1)O2	none
Cc1ccc(S(=O)(=O)N/N=C/c2c[nH]c3ccccc23)cc1	Tau ThT inhib inconclusive, Tau fluor cs inconclusive
CC(C)(CNC(=O)c1ccc([N+](=O)[O-])c(Cl)c1)CNC(=O)c1ccc([N+](=O)[O-])c(Cl)c1	Tau ThT inhib inconclusive, Tau fluor cs 13µM[quencher]
CCN1/C(=C/c2ccc3ccccc3[n+]2CC)C=Cc2ccccc21	Tau ThT inhib 3.16µM
CCOc1ccc(-c2[nH]ncc2Oc2ccccc2OC)c(O)c1	Tau ThT inhib inconclusive, Tau fluor cs 14µM[quencher]
Cc1ccc(N2C(=O)[C@@H]3[C@H](C2=O)C2c4ccccc4C=CN2[C@@H]3C(=O)c2ccco2)cc1 (stereo partly specified)	Tau ThT inhib 25.1µM, Tau fibril FP inconclusive
O=C(N/N=C/c1cn(-c2ccccc2)nc1-c1cc2ccccc2o1)c1ccccc1Br	none

Screening results: PubChem BioAssay, National Center for Advancing Translational Sciences (NCATS)
